By residual activity is commonly meant the signal under treatment as a percentage of the control signal.

From ChEMBL document CHEMBL2218924, “A broad activity screen in support of a chemogenomic map for kinase signalling research and drug discovery” (Biochem J, 2013) come the findings set out here.

Assay [1] has as its target T1, Muscle, skeletal receptor tyrosine-protein kinase (Homo sapiens) (UniProt O15146).
T1 sequence (whole entry): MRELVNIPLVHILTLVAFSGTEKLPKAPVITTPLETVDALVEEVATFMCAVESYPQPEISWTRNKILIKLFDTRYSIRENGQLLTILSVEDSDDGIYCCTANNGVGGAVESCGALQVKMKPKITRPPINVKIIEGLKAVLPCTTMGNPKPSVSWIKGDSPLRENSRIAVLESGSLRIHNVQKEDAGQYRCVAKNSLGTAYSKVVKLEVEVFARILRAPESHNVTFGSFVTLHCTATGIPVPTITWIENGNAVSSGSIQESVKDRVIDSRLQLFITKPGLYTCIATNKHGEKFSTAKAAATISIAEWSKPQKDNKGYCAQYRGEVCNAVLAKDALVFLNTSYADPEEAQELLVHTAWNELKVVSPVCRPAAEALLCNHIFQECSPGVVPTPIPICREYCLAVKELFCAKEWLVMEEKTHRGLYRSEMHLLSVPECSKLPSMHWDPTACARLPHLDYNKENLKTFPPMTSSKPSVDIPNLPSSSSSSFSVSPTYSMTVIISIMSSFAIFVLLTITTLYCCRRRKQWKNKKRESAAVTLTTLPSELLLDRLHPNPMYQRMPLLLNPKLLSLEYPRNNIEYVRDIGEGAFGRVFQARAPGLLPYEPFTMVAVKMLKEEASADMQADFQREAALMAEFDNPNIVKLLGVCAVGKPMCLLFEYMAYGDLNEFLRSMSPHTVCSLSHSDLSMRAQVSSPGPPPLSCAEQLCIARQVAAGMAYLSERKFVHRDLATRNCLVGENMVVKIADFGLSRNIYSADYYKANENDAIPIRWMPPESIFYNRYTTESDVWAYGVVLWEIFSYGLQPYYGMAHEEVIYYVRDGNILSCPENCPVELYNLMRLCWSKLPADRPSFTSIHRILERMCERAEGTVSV
The settings on record: at 1 µM.

The target of assay [2] is T1, Muscle, skeletal receptor tyrosine-protein kinase (Homo sapiens). The settings on record: at 10 µM.
Assay [3] addresses T2, Serine/threonine-protein kinase Nek11 (Homo sapiens) (UniProt Q8NG66).
T2 sequence (whole entry): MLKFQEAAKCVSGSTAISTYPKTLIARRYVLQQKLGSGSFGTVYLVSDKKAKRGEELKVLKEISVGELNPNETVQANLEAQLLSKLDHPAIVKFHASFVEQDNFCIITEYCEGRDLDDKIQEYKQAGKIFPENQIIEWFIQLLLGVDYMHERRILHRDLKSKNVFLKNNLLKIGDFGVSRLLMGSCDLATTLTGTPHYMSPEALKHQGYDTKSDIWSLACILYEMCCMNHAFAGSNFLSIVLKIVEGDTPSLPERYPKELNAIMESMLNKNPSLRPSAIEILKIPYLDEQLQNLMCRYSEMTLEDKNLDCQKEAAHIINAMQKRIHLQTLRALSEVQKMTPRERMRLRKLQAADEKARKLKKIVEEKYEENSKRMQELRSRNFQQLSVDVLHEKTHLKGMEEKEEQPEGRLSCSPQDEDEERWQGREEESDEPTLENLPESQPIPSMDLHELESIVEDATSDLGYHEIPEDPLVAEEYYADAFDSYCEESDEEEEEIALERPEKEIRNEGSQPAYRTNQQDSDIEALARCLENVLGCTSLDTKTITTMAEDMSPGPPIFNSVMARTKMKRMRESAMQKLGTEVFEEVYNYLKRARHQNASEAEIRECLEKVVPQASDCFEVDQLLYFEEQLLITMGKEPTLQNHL
The settings on record: at 1 µM.

In assay [4] the target is T2, Serine/threonine-protein kinase Nek11 (Homo sapiens). Conditions: at 10 µM.
In assay [5] the target is T3, Serine/threonine-protein kinase Nek2 (Homo sapiens) (UniProt P51955).
T3 sequence (whole entry): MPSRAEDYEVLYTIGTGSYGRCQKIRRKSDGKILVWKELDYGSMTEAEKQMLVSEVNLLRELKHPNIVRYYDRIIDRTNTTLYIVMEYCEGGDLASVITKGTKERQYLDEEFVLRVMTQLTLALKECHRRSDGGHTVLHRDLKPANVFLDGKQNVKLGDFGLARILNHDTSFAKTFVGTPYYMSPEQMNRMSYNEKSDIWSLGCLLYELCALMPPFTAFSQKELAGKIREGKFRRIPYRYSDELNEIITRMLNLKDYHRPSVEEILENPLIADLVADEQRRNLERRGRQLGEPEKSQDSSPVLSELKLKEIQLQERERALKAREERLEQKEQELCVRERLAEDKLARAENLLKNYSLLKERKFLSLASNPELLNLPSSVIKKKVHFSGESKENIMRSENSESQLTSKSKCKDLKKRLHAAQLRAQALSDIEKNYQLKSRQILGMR
The settings on record: at 1 µM.

The target in assay [6] is T3, Serine/threonine-protein kinase Nek2 (Homo sapiens). Conditions: at 10 µM.
The target of assay [7] is T4, Serine/threonine-protein kinase Nek3 (Homo sapiens) (UniProt P51956).
T4 sequence (whole entry): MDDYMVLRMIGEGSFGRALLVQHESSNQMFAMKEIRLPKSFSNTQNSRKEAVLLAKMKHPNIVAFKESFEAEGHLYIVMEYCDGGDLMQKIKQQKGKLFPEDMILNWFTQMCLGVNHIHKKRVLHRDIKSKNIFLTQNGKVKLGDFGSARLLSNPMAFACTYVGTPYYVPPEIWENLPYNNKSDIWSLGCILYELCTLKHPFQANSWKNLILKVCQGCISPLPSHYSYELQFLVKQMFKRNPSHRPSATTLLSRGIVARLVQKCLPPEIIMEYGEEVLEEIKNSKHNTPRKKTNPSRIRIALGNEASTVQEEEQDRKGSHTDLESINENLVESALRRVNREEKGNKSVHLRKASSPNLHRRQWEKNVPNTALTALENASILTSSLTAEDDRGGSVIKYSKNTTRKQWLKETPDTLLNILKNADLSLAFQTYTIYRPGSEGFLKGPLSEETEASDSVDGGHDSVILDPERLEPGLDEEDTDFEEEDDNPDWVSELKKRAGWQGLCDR
Conditions: at 1 µM.

Assay [8] addresses T4, Serine/threonine-protein kinase Nek3 (Homo sapiens). Conditions: at 10 µM.
In assay [9] the target is Serine/threonine-protein kinase tousled-like 2 (Homo sapiens) (UniProt Q86UE8). Conditions: at 1 µM.
For assay [10] the target is unchanged. The settings on record: at 10 µM.
Assay [11] has as its target T5, Testis-specific serine/threonine-protein kinase 1 (Homo sapiens) (UniProt Q9BXA7).
T5 sequence (whole entry): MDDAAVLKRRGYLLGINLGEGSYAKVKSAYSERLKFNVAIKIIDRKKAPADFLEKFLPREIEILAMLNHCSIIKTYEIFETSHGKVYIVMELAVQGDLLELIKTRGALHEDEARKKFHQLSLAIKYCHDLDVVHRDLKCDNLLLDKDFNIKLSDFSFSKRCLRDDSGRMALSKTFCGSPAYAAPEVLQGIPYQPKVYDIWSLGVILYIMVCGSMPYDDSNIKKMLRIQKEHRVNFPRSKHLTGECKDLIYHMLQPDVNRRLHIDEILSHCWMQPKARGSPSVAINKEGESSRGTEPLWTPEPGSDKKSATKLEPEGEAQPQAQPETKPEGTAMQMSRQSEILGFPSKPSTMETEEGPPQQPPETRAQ
Conditions: at 1 µM.

For assay [12], the target named is T5, Testis-specific serine/threonine-protein kinase 1 (Homo sapiens). Conditions: at 10 µM.
Assay [13] deals with T6, Testis-specific serine/threonine-protein kinase 2 (Homo sapiens) (UniProt Q96PF2).
T6 sequence (whole entry): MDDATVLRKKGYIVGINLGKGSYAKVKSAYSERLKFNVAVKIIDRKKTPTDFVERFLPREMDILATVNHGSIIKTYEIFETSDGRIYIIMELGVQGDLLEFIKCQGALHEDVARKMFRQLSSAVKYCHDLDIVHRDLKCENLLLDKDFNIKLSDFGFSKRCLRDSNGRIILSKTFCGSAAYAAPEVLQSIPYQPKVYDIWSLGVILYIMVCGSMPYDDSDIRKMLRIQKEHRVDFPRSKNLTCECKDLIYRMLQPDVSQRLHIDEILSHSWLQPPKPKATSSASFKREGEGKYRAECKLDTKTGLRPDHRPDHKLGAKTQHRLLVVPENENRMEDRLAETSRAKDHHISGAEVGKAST
The settings on record: at 10 µM.

Assay [14] has as its target T7, Tyrosine-protein kinase Tec (Homo sapiens) (UniProt P42680).
T7 sequence (whole entry): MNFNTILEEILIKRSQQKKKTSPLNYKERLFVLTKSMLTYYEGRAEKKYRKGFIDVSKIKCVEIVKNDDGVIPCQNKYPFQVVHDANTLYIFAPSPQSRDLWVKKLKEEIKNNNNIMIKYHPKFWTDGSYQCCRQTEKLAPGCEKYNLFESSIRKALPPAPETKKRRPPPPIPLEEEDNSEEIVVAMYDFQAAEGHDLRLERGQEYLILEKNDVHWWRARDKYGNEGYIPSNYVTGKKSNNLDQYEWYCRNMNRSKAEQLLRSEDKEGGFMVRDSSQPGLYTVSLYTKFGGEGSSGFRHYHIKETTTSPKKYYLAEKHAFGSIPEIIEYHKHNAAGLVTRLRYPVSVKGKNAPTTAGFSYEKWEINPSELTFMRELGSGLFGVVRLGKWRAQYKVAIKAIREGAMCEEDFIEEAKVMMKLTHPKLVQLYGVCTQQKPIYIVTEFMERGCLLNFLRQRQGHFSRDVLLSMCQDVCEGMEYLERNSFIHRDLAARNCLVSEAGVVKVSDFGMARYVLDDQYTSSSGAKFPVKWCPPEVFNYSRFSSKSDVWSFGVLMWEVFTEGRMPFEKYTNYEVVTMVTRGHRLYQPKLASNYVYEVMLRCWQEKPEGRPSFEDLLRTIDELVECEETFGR
Conditions: at 1 µM.

Assay [15] has as its target T7, Tyrosine-protein kinase Tec (Homo sapiens). Conditions: at 10 µM.
Assay [16] has as its target Angiopoietin-1 receptor (Homo sapiens) (UniProt Q02763). The settings on record: at 1 µM.
For assay [17] the target is unchanged. Conditions: at 10 µM.
The target of assay [18] is High affinity nerve growth factor receptor (Homo sapiens) (UniProt P04629). The settings on record: at 1 µM.
Assay [19] shares this target. Conditions: at 10 µM.
Assay [20] concerns the target BDNF/NT-3 growth factors receptor (Homo sapiens) (UniProt Q16620). Conditions: at 1 µM.

High affinity nerve growth factor receptor (Homo sapiens), sequence (P04629 33-796 limits assumed): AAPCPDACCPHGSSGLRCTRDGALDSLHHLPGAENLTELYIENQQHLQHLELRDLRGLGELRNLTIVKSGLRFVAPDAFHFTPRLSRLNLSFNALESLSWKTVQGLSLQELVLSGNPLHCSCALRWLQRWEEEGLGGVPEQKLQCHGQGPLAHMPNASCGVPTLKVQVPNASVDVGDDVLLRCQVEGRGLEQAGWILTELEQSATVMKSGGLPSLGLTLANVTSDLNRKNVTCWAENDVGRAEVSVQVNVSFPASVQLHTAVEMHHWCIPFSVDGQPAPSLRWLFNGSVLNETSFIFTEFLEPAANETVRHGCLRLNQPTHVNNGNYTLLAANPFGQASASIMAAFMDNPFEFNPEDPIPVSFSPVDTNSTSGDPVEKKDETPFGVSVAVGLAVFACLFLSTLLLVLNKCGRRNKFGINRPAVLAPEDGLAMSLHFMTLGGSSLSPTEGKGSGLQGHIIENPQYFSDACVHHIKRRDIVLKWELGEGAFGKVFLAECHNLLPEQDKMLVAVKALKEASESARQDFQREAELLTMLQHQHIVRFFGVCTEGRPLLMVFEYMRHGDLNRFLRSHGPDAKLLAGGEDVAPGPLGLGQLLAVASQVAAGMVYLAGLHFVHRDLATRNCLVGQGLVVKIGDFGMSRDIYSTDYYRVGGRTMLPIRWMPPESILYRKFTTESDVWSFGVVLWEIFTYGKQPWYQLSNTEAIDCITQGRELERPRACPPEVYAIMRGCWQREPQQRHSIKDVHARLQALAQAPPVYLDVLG
Angiopoietin-1 receptor (Homo sapiens), sequence (Q02763 whole entry): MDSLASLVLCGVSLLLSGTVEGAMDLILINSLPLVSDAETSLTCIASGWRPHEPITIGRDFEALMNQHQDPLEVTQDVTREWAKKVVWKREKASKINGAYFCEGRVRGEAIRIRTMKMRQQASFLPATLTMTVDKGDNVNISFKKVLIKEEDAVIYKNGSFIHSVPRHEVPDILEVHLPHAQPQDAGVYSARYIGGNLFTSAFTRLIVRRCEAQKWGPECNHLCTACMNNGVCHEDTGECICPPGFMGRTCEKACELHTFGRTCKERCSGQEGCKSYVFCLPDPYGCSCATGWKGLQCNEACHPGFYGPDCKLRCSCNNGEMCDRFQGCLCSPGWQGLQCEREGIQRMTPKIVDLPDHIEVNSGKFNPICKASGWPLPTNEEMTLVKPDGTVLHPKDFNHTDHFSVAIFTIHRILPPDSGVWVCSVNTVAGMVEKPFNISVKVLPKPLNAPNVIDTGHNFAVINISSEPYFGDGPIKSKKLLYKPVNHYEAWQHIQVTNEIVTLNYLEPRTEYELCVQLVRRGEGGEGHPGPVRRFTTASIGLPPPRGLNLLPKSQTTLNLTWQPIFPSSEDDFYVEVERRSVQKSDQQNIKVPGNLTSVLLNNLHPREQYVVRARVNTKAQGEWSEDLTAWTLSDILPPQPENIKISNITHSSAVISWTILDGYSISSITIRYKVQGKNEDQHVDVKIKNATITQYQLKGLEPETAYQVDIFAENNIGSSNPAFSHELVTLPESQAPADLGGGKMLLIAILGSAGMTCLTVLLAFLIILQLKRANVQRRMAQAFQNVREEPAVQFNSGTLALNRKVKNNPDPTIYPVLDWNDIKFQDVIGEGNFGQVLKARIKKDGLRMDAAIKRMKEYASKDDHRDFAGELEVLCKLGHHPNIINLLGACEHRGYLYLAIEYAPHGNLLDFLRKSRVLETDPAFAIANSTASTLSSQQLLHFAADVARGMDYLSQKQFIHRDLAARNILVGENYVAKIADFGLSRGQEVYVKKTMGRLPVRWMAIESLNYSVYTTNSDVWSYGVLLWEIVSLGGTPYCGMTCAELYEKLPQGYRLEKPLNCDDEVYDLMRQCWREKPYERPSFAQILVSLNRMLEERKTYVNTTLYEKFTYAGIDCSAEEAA
BDNF/NT-3 growth factors receptor (Homo sapiens), sequence (Q16620 32-822 limits assumed): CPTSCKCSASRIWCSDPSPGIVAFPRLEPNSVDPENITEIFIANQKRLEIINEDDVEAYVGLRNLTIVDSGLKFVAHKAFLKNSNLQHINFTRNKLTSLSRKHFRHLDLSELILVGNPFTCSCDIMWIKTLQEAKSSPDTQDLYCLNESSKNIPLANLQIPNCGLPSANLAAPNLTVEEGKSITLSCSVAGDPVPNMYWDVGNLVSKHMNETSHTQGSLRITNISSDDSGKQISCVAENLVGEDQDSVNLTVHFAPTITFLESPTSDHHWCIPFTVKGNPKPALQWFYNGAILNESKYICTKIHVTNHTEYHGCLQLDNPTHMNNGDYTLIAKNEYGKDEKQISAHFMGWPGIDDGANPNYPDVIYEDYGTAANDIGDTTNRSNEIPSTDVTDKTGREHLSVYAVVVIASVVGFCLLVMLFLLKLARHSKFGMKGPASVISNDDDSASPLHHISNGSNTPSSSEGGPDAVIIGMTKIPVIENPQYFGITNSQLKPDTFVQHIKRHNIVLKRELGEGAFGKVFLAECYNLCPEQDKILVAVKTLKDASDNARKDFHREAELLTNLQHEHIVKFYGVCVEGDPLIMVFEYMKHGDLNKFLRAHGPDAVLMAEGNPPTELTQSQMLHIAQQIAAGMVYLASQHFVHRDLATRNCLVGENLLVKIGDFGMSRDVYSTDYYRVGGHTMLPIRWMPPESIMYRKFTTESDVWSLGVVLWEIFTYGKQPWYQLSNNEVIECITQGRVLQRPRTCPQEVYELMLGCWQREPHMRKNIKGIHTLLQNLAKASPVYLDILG
Serine/threonine-protein kinase tousled-like 2 (Homo sapiens), sequence (Q86UE8 whole entry, looked up): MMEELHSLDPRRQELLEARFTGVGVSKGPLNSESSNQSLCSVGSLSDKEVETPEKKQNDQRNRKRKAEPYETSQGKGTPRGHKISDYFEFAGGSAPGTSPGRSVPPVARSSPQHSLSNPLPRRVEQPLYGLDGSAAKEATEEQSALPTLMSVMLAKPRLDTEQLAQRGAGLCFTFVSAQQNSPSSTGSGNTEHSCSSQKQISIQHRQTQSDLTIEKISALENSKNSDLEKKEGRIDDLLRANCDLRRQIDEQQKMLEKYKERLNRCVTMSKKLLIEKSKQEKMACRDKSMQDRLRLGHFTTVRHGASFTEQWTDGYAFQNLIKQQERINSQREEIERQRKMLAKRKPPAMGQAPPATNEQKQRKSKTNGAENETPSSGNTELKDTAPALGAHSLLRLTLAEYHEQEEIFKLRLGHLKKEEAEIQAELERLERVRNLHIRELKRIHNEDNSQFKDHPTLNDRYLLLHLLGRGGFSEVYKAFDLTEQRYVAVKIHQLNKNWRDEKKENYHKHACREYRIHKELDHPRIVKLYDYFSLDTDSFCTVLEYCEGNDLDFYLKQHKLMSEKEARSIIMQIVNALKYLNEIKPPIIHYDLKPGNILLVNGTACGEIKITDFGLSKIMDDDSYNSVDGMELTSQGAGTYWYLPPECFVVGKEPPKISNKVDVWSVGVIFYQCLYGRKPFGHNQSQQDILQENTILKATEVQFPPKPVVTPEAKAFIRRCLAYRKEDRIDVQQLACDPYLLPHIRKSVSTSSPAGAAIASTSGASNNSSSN

As for `Ic1cccc(CSc2nnc(-c3ccncc3)o2)c1`, the residual activity in assay [1] came to 74%; in [2] it was 59%; in assay [3], 103%; in [4], 102%; in assay [5], 88%; in assay [6] it was 89%. Besides, the residual activity in assay [7] is 84%; in assay [8] it was 84%; in [9], 83%; in assay [10] it was 83%; in [11], 78%; in assay [12] it was 86%. The residual activity came out at 82% in assay [13]; 90% in [14]; 64% in assay [15]; 104% in assay [16]; 84% in [17]; 87% in [18]. The residual activity in assay [19] came to 64%; in assay [20] it was 32%.

`CC(C)n1cnc2/c(=N/c3cccc(Cl)c3)nc(NCCO)[nH]c21`: the residual activity in assay [1] turned out to be 75%; in assay [2] it was 35%; in assay [3], 43%; in assay [4], 58%; in assay [5] it was 85%; in assay [6], 64%. For the same molecule, the residual activity in assay [7] worked out at 76%; in [8], 68%; in assay [9] it was 82%; in [10], 68%; in assay [11], 94%; in assay [12], 60%. In addition, the residual activity worked out at 81% in [13]; 71% in assay [14]; 31% in assay [15]; 91% in assay [16]; 89% in assay [17]; 24% in [18]. Moreover, the residual activity in [19] stood at 1%; in assay [20] it was 8%.

In the case of `O=C1NC(=O)c2c1c1c3ccccc3[nH]c1c1[nH]c3cc(Br)ccc3c21`, the residual activity in [1] was 104%; in assay [2], 90%; in assay [3] it was 62%; in [4] it was 73%; in [5] it was 91%; in assay [6] it was 88%. Further, the residual activity in [7] worked out at 85%; in assay [8] it was 92%; in assay [9] it was 85%; in assay [10], 86%; in [11], 110%; in [12] it was 91%. Further, the residual activity stood at 86% in [13]; 98% in [14]; 82% in assay [15]; 94% in assay [16]; 81% in assay [17]; 37% in assay [18]. The residual activity in assay [19] was 27%; in assay [20], 74%.

In the case of `COc1ccc(S(=O)(=O)N(CCO)c2ccccc2CN(C)C/C=C/c2ccc(Cl)cc2)cc1`, the residual activity in [1] is 79%; in [2], 79%; in assay [3] it was 95%; in [4], 109%; in [5], 105%; in [6] it was 102%. The residual activity in assay [7] amounted to 80%; in [8], 92%; in [9], 92%; in [10], 85%; in [11] it was 97%; in assay [12], 81%. For the same molecule, the residual activity worked out at 86% in assay [13]; 102% in [14]; 36% in assay [15]; 118% in assay [16]; 66% in assay [17]; 87% in [18]. The values for the residual activity in assay [19] and in assay [20] were 47% and 86%, respectively.
